# From PubChem BioAssay (NCI)
# About 79,000 compounds went through this panel and 15% of them were active in at least one assay; those are over-represented in the sample as a whole. Values without a mark were called inactive. Activity calls are given as the source filed them. Rule as the data show it: active = growth inhibition above about 70%; inactive = the rest.
# What was measured:
# [1] = NCI Yeast Anticancer Drug Screen. Data for the wt1 strain (AID 149);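 also: 0% = growth of vehicle-treated wt1 cultures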; conditions: S. cerevisiae wt1 strain (SPY 50644) growth inhibition, stronger effect = higher value
# Method in brief: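 Using yeast strain wt1, compound-induced growth inhibition was determined against vehicle-treated cultures.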
# [2] = NCI Yeast Anticancer Drug Screen. Data for the mgt1 strain (AID 153); conditions: S. cerevisiae mgt1 mutant growth inhibition, stronger effect = higher value
# Method in brief: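 Genetically defined yeast (mgt1) treated with compound; inhibition of growth expressed against vehicle-treated controls.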
# [3] = NCI Yeast Anticancer Drug Screen. Data for the rad50 strain (AID 155);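 also: 0% = growth of vehicle-only cultures of the same strain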; conditions: S. cerevisiae rad50 strain growth inhibition, stronger effect = higher value
# Method in brief: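 Relative growth inhibition (compound vs vehicle) was measured in yeast with a defined repair-gene alteration.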
# [4] = NCI Yeast Anticancer Drug Screen. Data for the mec2-1 strain (AID 157); conditions: S. cerevisiae mec2-1 strain, stronger effect = higher value
# Method in brief: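 Readout is yeast growth inhibition, normalised to vehicle-treated controls, in the mec2-1 strain exposed to compound.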
# [5] = NCI Yeast Anticancer Drug Screen. Data for the rad14 strain (AID 159);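 also: 0% = growth of vehicle-treated control cultures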; conditions: S. cerevisiae rad14 strain growth inhibition, stronger effect = higher value
# Method in brief: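 Screen for anticancer potential: a yeast strain altered in DNA damage repair is grown with compound, and reduced growth is quantified against vehicle controls.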
# [6] = NCI Yeast Anticancer Drug Screen. Data for the sgs1 mgt1 strain (AID 161);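 also: 0% = growth of cultures given vehicle only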; conditions: S. cerevisiae sgs1 mgt1 strain, stronger effect = higher value
# Method in brief: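 This yeast growth screen uses a strain with defined DNA-repair lesions; compound-treated growth is compared with vehicle-treated growth.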
# [7] = NCI Yeast Anticancer Drug Screen. Data for the CLN2oe strain (AID 163);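 also: 0% = growth of vehicle-only control cultures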; conditions: S. cerevisiae CLN2oe strain, stronger effect = higher value
# Method in brief: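 Values reflect how much compound exposure reduced yeast growth, referenced to vehicle-exposed cells. Assay organism is a strain with a defined genetic change affecting cell-cycle control.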
# [8] = NCI Yeast Anticancer Drug Screen. Data for the cln2 rad14 strain (AID 165);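 also: 0% = growth equal to vehicle treated cultures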; conditions: S. cerevisiae cln2 rad14 strain, stronger effect = higher value
# Method in brief: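 Relative to vehicle controls, growth inhibition of compound-treated cln2 rad14 yeast was recorded.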
# [9] = NCI Yeast Anticancer Drug Screen. Data for the bub3 strain (AID 167); conditions: S. cerevisiae bub3 mutant strain, stronger effect = higher value
# Method in brief: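 Screening used yeast with an engineered genetic alteration affecting cell cycle control. Compound-exposed cultures were compared with vehicle cultures, and reduced growth was taken as inhibition.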
# [10] = NCI Yeast Anticancer Drug Screen. Data for the wt2 strain (AID 169);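 also: 0% = growth of vehicle-treated yeast cultures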; conditions: S. cerevisiae wt2 strain growth inhibition, stronger effect = higher value
# Method in brief: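 Values express reduction in yeast growth under compound treatment, referenced to vehicle-treated cells.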
# [11] = NCI Yeast Anticancer Drug Screen. Data for the mlh1 strain (AID 171);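 also: 0% = growth of vehicle-treated control cultures of the same strain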; conditions: S. cerevisiae mlh1 strain growth inhibition, stronger effect = higher value
# Method in brief: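 Steps: expose the defined-mutant yeast strain to compound; expose a parallel culture to vehicle; measure growth; express compound effect as inhibition relative to the vehicle culture.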
# [12] = NCI Yeast Anticancer Drug Screen. Data for the sgs1 strain (AID 173);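 also: 0% = growth of vehicle-only control cultures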; conditions: S. cerevisiae sgs1 mutant, stronger effect = higher value
# Method in brief: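 Treat defined-mutant yeast with compound; measure growth; calculate inhibition relative to vehicle-treated cells.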
# [13] = NCI Yeast Anticancer Drug Screen. Data for the mlh1 rad18 strain (AID 175); conditions: S. cerevisiae mlh1 rad18 strain growth inhibition, stronger effect = higher value
# Method in brief: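 Test agents were incubated with a yeast strain of defined genotype (DNA damage repair defect). Inhibition of growth was derived by comparison with vehicle-exposed cultures.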
# [14] = NCI Yeast Anticancer Drug Screen. Data for the rad18 strain (AID 177); conditions: S. cerevisiae rad18 mutant growth inhibition, stronger effect = higher value
# Method in brief: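 A genetically defined yeast mutant impaired in DNA damage repair was treated with test compounds, then its growth was measured against cultures receiving vehicle alone.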
# [15] = NCI Yeast Anticancer Drug Screen. Data for the rad50EPP+ strain (AID 151);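 also: 0% = growth of vehicle-treated control cultures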; conditions: S. cerevisiae rad50 mutant strain, stronger effect = higher value
# Method in brief: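 Exposing the rad50EPP+ strain to each compound, growth was compared with vehicle-only cultures to give inhibition.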
# [16] = at 5.0 µM (retest, dose inferred, filed as 0.5)
# [17] = at 50.0 µM (retest, dose inferred, filed as 5.0)
smiles,measurement,setting,value
O=S(=O)(O)CC[S][Sn]([S]CCS(=O)(=O)O)([c]1ccccc1)[c]1ccccc1,growth inhibition,[1]; at 1.2 µM,-25%
same,growth inhibition,[1]; at 3.7 µM,12%
same,growth inhibition,[1]; at 11.0 µM,80% (active)
same,growth inhibition,[1]; at 33.0 µM,95% (active)
same,growth inhibition,[1]; at 100.0 µM,98% (active)
same,growth inhibition,[2]; at 1.2 µM,-7%
same,growth inhibition,[2]; at 3.7 µM,45%
same,growth inhibition,[2]; at 11.0 µM,92% (active)
same,growth inhibition,[2]; at 33.0 µM,97% (active)
same,growth inhibition,[2]; at 100.0 µM,98% (active)
same,growth inhibition,[3]; at 1.2 µM,-28%
same,growth inhibition,[3]; at 3.7 µM,18%
same,growth inhibition,[3]; [16],22%
same,growth inhibition,[3]; at 11.0 µM,90% (active)
same,growth inhibition,[3]; at 33.0 µM,97% (active)
same,growth inhibition,[3]; [17],97% (active)
same,growth inhibition,[3]; at 50.0 µM,88.5% (active)
same,growth inhibition,[3]; at 100.0 µM,97% (active)
same,growth inhibition,[4]; at 1.2 µM,-21%
same,growth inhibition,[4]; at 3.7 µM,11%
same,growth inhibition,[4]; [16],20%
same,growth inhibition,[4]; at 11.0 µM,81% (active)
same,growth inhibition,[4]; at 33.0 µM,97% (active)
same,growth inhibition,[4]; [17],99% (active)
same,growth inhibition,[4]; at 50.0 µM,89.8% (active)
same,growth inhibition,[4]; at 100.0 µM,98% (active)
same,growth inhibition,[5]; at 1.2 µM,-6%
same,growth inhibition,[5]; at 3.7 µM,35%
same,growth inhibition,[5]; at 11.0 µM,91% (active)
same,growth inhibition,[5]; at 33.0 µM,97% (active)
same,growth inhibition,[5]; at 100.0 µM,97% (active)
same,growth inhibition,[6]; [16],3%
same,growth inhibition,[6]; [17],95% (active)
same,growth inhibition,[6]; at 50.0 µM,91% (active)
same,growth inhibition,[7]; at 1.2 µM,20%
same,growth inhibition,[7]; at 3.7 µM,20%
same,growth inhibition,[7]; at 11.0 µM,72% (active)
same,growth inhibition,[7]; at 33.0 µM,96% (active)
same,growth inhibition,[7]; at 100.0 µM,98% (active)
same,growth inhibition,[8]; [16],6%
same,growth inhibition,[8]; [17],91% (active)
same,growth inhibition,[8]; at 50.0 µM,88.5% (active)
same,growth inhibition,[9]; at 1.2 µM,-31%
same,growth inhibition,[9]; at 3.7 µM,30%
same,growth inhibition,[9]; [16],46%
same,growth inhibition,[9]; at 11.0 µM,87% (active)
same,growth inhibition,[9]; at 33.0 µM,96% (active)
same,growth inhibition,[9]; [17],96% (active)
same,growth inhibition,[9]; at 50.0 µM,87.8% (active)
same,growth inhibition,[9]; at 100.0 µM,97% (active)
same,growth inhibition,[10]; at 1.2 µM,-34%
same,growth inhibition,[10]; at 3.7 µM,8%
same,growth inhibition,[10]; at 11.0 µM,89% (active)
same,growth inhibition,[10]; at 33.0 µM,98% (active)
same,growth inhibition,[10]; at 100.0 µM,97% (active)
same,growth inhibition,[11]; at 1.2 µM,-35%
same,growth inhibition,[11]; at 3.7 µM,11%
same,growth inhibition,[11]; at 11.0 µM,89% (active)
same,growth inhibition,[11]; at 33.0 µM,95% (active)
same,growth inhibition,[11]; at 100.0 µM,96% (active)
same,growth inhibition,[12]; at 1.2 µM,-12%
same,growth inhibition,[12]; at 3.7 µM,32%
same,growth inhibition,[12]; at 11.0 µM,88% (active)
same,growth inhibition,[12]; at 33.0 µM,96% (active)
same,growth inhibition,[12]; at 100.0 µM,97% (active)
same,growth inhibition,[13]; [16],43%
same,growth inhibition,[13]; [17],99% (active)
same,growth inhibition,[13]; at 50.0 µM,91.5% (active)
same,growth inhibition,[14]; at 1.2 µM,-2%
same,growth inhibition,[14]; at 3.7 µM,43%
same,growth inhibition,[14]; at 11.0 µM,92% (active)
same,growth inhibition,[14]; at 33.0 µM,96% (active)
same,growth inhibition,[14]; at 100.0 µM,98% (active)
[Cl][Pt+2][Cl].[NH-]CC1(C[NH-])CCCCC1,growth inhibition,[15]; at 1.2 µM,-41%
same,growth inhibition,[15]; at 3.7 µM,-6%
same,growth inhibition,[15]; at 11.0 µM,96% (active)
same,growth inhibition,[15]; at 33.0 µM,98% (active)
same,growth inhibition,[15]; at 100.0 µM,98% (active)
same,growth inhibition,[2]; at 1.2 µM,-44%
same,growth inhibition,[2]; at 3.7 µM,12%
same,growth inhibition,[2]; at 11.0 µM,98% (active)
same,growth inhibition,[2]; at 33.0 µM,99% (active)
same,growth inhibition,[2]; at 100.0 µM,98% (active)
same,growth inhibition,[3]; at 1.2 µM,-63%
same,growth inhibition,[3]; at 3.7 µM,-37%
same,growth inhibition,[3]; [16],26%
same,growth inhibition,[3]; at 11.0 µM,86% (active)
same,growth inhibition,[3]; at 33.0 µM,98% (active)
same,growth inhibition,[3]; [17],100% (active)
same,growth inhibition,[3]; at 50.0 µM,91.1% (active)
same,growth inhibition,[3]; at 100.0 µM,98% (active)
same,growth inhibition,[4]; at 1.2 µM,-67%
same,growth inhibition,[4]; at 3.7 µM,-19%
same,growth inhibition,[4]; [16],21%
same,growth inhibition,[4]; at 11.0 µM,98% (active)
same,growth inhibition,[4]; at 33.0 µM,99% (active)
same,growth inhibition,[4]; [17],100% (active)
same,growth inhibition,[4]; at 50.0 µM,91.9% (active)
same,growth inhibition,[4]; at 100.0 µM,98% (active)
same,growth inhibition,[5]; at 1.2 µM,-29%
same,growth inhibition,[5]; at 3.7 µM,6%
same,growth inhibition,[5]; at 11.0 µM,96% (active)
same,growth inhibition,[5]; at 33.0 µM,98% (active)
same,growth inhibition,[5]; at 100.0 µM,98% (active)
same,growth inhibition,[6]; [16],53%
same,growth inhibition,[6]; [17],100% (active)
same,growth inhibition,[6]; at 50.0 µM,92.7% (active)
same,growth inhibition,[7]; at 1.2 µM,-5%
same,growth inhibition,[7]; at 3.7 µM,14%
same,growth inhibition,[7]; at 11.0 µM,62%
same,growth inhibition,[7]; at 33.0 µM,98% (active)
same,growth inhibition,[7]; at 100.0 µM,98% (active)
same,growth inhibition,[8]; [16],43%
same,growth inhibition,[8]; [17],100% (active)
same,growth inhibition,[8]; at 50.0 µM,69.5%
same,growth inhibition,[9]; at 1.2 µM,-42%
same,growth inhibition,[9]; at 3.7 µM,23%
same,growth inhibition,[9]; [16],45%
same,growth inhibition,[9]; at 11.0 µM,97% (active)
same,growth inhibition,[9]; at 33.0 µM,99% (active)
same,growth inhibition,[9]; [17],100% (active)
same,growth inhibition,[9]; at 50.0 µM,91.7% (active)
same,growth inhibition,[9]; at 100.0 µM,98% (active)
same,growth inhibition,[11]; at 1.2 µM,-68%
same,growth inhibition,[11]; at 3.7 µM,-2%
same,growth inhibition,[11]; at 11.0 µM,97% (active)
same,growth inhibition,[11]; at 33.0 µM,98% (active)
same,growth inhibition,[11]; at 100.0 µM,97% (active)
same,growth inhibition,[12]; at 1.2 µM,-14%
same,growth inhibition,[12]; at 3.7 µM,11%
same,growth inhibition,[12]; at 11.0 µM,83% (active)
same,growth inhibition,[12]; at 33.0 µM,98% (active)
same,growth inhibition,[12]; at 100.0 µM,97% (active)
same,growth inhibition,[13]; [16],3%
same,growth inhibition,[13]; [17],99% (active)
same,growth inhibition,[13]; at 50.0 µM,88.8% (active)
same,growth inhibition,[14]; at 1.2 µM,-24%
same,growth inhibition,[14]; at 3.7 µM,-6%
same,growth inhibition,[14]; at 11.0 µM,89% (active)
same,growth inhibition,[14]; at 33.0 µM,97% (active)
same,growth inhibition,[14]; at 100.0 µM,96% (active)
